Results as given in PubChem BioAssay (Tox21).
Where “and” joins values, the source holds several entries; their conditions need not be identical. Identical values can stand only once. Results filed as inconclusive are left out. Calls of active or inactive are those of the source. Unless noted, calls follow the shape of the dose curve; as a rule, active = well fitted curve in the direction sought with a large enough effect in the repeat runs; inconclusive = weak or mixed curves; inactive = no such curve, though single readings can be large; an effect the other way counts as inactive or inconclusive.

What was measured:
[1] = test system: thyroid hormone receptor (rat, GH3 cells); test: qHTS assay to identify small molecule agonists of the thyroid receptor (TR) signaling pathway (AID 743066; calls by dose curve)
[2] = biological target: Estrogen receptor (Homo sapiens) (UniProt P03372); test: qHTS assay to identify small molecule antagonists of the estrogen receptor alpha (ER-alpha) signaling pathway (AID 743069; active = well fitted curve in the direction sought with a large enough effect in the signal ratio in the repeat runs, not every such curve was filed as active; the % refers to the signal ratio)
How it was run: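 HEK293 cells stably carrying an ER-alpha-UAS-bla beta-lactamase reporter were pre-cultured overnight in 2% charcoal-stripped FBS medium. Test compounds in DMSO were added together with 17beta-estradiol for 18 hr at 37C. Read-out was fluorescence after 2 hr with LiveBLAzer B/G FRET substrate at room temperature.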

[3] = qHTS assay to identify small molecule antagonists of the estrogen receptor alpha (ER-alpha) signaling pathway - cell viability counter screen (AID 743074; calls by dose curve; also: nearly all actives have a fitted effect of over 45% in size)
[4] = biological target: Estrogen receptor (Homo sapiens) (UniProt P03372); test: qHTS assay to identify small molecule agonists of the estrogen receptor alpha (ER-alpha) signaling pathway (AID 743075; calls by dose curve)
[5] = biological target: Estrogen receptor (Homo sapiens) (UniProt P03372); test: qHTS assay to identify small molecule agonists of the estrogen receptor alpha (ER-alpha) signaling pathway using the BG1 cell line (AID 743079); conditions: BG1Luc4E2 cells, ERE-luciferase agonist, 22 h; activation: at 70.3 µM (top of the series); also: nearly all actives have a fitted effect of over 20% in size
[6] = qHTS assay to identify small molecule antagonists of the estrogen receptor alpha (ER-alpha) signaling pathway using the BG1 cell line (AID 743080; calls by dose curve; also: nearly all actives have a fitted effect of over 25% in size); conditions: BG1Luc4E2 ERE-luciferase antagonist mode, luminescence; activity change, negative = inhibition: at 70.3 µM (top of the series)
How it was run: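 Antagonist mode: compounds in DMSO were pinned onto BG1-Luc-4E2 cells alongside 17beta-estradiol agonist, incubated 21.5 h, and ERE-driven luciferase measured with ONE-Glo. Cytotoxicity was multiplexed using CellTiter-Fluor fluorescence.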

[7] = qHTS assay to identify small molecule antagonists of the estrogen receptor alpha (ER-alpha) signaling pathway using the BG1 cell line - cell viability counter screen (AID 743081);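 also: compound given together with 17beta-estradiol as the ER stimulus; nearly all actives have a fitted effect of over 45% in size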; also: potency is read from the fitted curve at half-maximal effect
Aromatase (Homo sapiens) = Aromatase (Homo sapiens) (UniProt P11511); test: qHTS assay to identify aromatase inhibitors (AID 743083); also: nearly all actives have a fitted effect of over 55% in size; also: potency is read from the fitted curve at half-maximal effect
[8] = qHTS assay to identify aromatase inhibitors - cell viability counter screen (AID 743084);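 also: cells stimulated with testosterone during compound exposure; nearly all actives have a fitted effect of over 55% in size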
[9] = biological target: Aryl hydrocarbon receptor (Homo sapiens) (UniProt P35869); test: qHTS assay to identify small molecule that activate the aryl hydrocarbon receptor (AhR) signaling pathway (AID 743085); also: nearly all actives have a fitted effect of over 15% in size; also: potency is read from the fitted curve at half-maximal effect;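 as to activation: HG2L7.5c1 human HepG2 liver cells with stably integrated DRE-driven firefly reporter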
How it was run: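 A multiplexed format paired cell viability (CellTiter-Fluor fluorescence) with AhR-dependent luciferase output (ONE-Glo luminescence) in the same wells of HepG2 DRE-luc cells after 24 h compound exposure at 37C.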

[10] = qHTS assay to identify small molecule that activate the aryl hydrocarbon receptor (AhR) signaling pathway - cell viability counter screen (AID 743086);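 also: HepG2 liver cells carrying the AhR DRE luciferase reporter; nearly all actives have a fitted effect of over 45% in size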
How it was run: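 HepG2-AhR-luc (HG2L7.5c1) cells, 4000/well, were preincubated 5 h at 37C, exposed to compound in qHTS format for 24 hr at 37C, then given CellTiter-Fluor for 30 min; viability was read as fluorescence in the reporter wells.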

[11] = biological target: Peroxisome proliferator-activated receptor gamma (Homo sapiens) (UniProt P37231); test: qHTS assay to identify small molecule agonists of the peroxisome proliferator-activated receptor gamma (PPARg) signaling pathway (AID 743094; active = well fitted activation curve with a large enough effect in the signal ratio in the repeat runs, not every such curve was filed as active; the % refers to the signal ratio)
How it was run: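 Following 5 h plating at 37C, PPARg-bla HEK293H cells receive compound or DMSO for 17 h; fluorescence intensity is recorded after LiveBLAzer B/G loading for 1 h at room temperature.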

[12] = biological target: Peroxisome proliferator-activated receptor gamma (Homo sapiens) (UniProt P37231); test: qHTS assay to identify small molecule antagonists of the peroxisome proliferator-activated receptor gamma (PPARg) signaling pathway (AID 743191; calls by dose curve; also: nearly all actives have a fitted effect of over 30% in size)
How it was run: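 GeneBLAzer PPARg UAS-bla HEK293H cells carrying a UAS-driven beta-lactamase reporter were plated at 3000 cells/well, preincubated 5 h at 37C, then given compound for 17 h at 37C; LiveBLAzer B/G FRET substrate was read after 1 h at room temperature.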

[13] = qHTS assay to identify small molecule antagonists of the peroxisome proliferator-activated receptor gamma (PPARg) signaling pathway - cell viability counter screen (AID 743194); also: nearly all actives have a fitted effect of over 55% in size
How it was run: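 PPARg-UAS-bla HEK293H cells were plated, rested 5 h at 37 C, then treated with compounds plus rosiglitazone (50 nM final) for 17 h at 37 C; viability was then read by CellTiter-Glo luminescence after 30 min at room temperature.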

[14] = qHTS assay for small molecule agonists of the antioxidant response element (ARE) signaling pathway - cell viability counter screen (AID 743203; calls by dose curve; also: nearly all actives have a fitted effect of over 55% in size)
How it was run: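 Compounds in DMSO were pinned onto ARE-bla HepG2 cells plated 5 hrs earlier at 2,000 cells/well. Sixteen hours later at 37C/5% CO2, CellTiter-Glo was added and luminescence measured after 30 min at room temperature.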

[15] = qHTS assay for small molecule activators of the heat shock response signaling pathway - cell viability counter screen (AID 743209); also: nearly all actives have a fitted effect of over 50% in size
How it was run: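 Counter screen for cytotoxicity in HeLa HSE-bla reporter cells. Treatment was 5 h at 37 C; viability was detected by luminescent ATP assay (CellTiter-Glo) in the same wells as the beta-lactamase read.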

[16] = qHTS assay for small molecule activators of the heat shock response signaling pathway (AID 743210; active = well fitted activation curve with a large enough effect in the signal ratio in the repeat runs, with a control signal flat, not every such curve was filed as active; the % refers to the signal ratio)
How it was run: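 HSE-bla HeLa cells (beta-lactamase reporter under heat shock response elements) were exposed to compounds for 5 h at 37 C, then loaded with LiveBLAzer B/G FRET substrate for 2.5 h at room temperature before fluorescence reading.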

[17] = biological target: Peroxisome proliferator-activated receptor delta (Homo sapiens) (UniProt Q03181); test: qHTS assay to identify small molecule agonists of the peroxisome proliferator-activated receptor delta (PPARd) signaling pathway (AID 743212; calls by dose curve)
How it was run: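 GeneBLAzer PPARd UAS-bla HEK293H cells (beta-lactamase reporter under UAS control), plated and rested 5 h at 37 C, then exposed to compounds in DMSO at 37 C; LiveBLAzer B/G FRET substrate added, 2 h room temperature, fluorescence read.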

[18] = qHTS assay for small molecule agonists of the antioxidant response element (ARE) signaling pathway (AID 743202; active = well fitted activation curve with a large enough effect in the signal ratio in the repeat runs, not every such curve was filed as active; the % refers to the signal ratio; also: potency is read from the fitted curve at half-maximal effect)
How it was run: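 Read-out: LiveBLAzer B/G FRET substrate fluorescence after 2 h at room temperature, following 16 h compound treatment at 37 C of HepG2 cells carrying an ARE-driven beta-lactamase reporter.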

[19] = qHTS assay to identify small molecule agonists of the peroxisome proliferator-activated receptor delta (PPARd) signaling pathway - cell viability counter screen (AID 743211); also: nearly all actives have a fitted effect of over 55% in size
How it was run: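 Tox21 library compounds, delivered in DMSO, were incubated 17 h with PPARd-bla HEK293H cells; cytotoxicity was taken from CellTiter-Glo luminescence read 30 min after reagent addition.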

Measured: Potency

Chain of Estrogen receptor (Homo sapiens) (P03372 whole entry, looked up): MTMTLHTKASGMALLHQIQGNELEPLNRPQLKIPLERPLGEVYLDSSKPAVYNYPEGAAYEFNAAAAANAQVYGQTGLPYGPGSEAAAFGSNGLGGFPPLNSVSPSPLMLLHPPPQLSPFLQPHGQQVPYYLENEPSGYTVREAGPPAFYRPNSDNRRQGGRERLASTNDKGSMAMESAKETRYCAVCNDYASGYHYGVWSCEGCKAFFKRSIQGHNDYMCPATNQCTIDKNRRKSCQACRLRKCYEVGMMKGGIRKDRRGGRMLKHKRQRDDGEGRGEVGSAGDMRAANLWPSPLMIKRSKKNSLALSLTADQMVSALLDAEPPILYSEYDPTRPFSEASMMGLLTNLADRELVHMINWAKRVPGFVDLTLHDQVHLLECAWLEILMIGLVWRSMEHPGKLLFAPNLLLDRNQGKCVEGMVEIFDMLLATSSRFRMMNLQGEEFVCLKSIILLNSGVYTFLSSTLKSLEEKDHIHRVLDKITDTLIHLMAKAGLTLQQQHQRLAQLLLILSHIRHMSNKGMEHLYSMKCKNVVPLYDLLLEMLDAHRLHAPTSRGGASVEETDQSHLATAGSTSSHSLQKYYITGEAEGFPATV
Chain of Aromatase (Homo sapiens) (P11511 whole entry, looked up): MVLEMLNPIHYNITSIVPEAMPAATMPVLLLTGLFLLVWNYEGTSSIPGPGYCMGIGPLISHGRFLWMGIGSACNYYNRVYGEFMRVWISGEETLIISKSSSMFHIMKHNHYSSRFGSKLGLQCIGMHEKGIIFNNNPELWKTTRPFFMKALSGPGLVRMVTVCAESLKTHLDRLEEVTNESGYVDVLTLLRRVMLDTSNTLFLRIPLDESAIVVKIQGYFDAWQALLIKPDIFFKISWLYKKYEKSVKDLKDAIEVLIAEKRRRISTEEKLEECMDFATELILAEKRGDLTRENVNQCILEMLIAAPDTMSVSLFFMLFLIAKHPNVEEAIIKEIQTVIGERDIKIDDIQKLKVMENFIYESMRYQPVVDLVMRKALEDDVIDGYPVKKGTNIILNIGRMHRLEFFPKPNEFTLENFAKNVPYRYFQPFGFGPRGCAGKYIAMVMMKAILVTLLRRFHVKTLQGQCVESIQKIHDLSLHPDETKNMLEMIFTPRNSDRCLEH
Chain of Aryl hydrocarbon receptor (Homo sapiens) (P35869 whole entry, looked up): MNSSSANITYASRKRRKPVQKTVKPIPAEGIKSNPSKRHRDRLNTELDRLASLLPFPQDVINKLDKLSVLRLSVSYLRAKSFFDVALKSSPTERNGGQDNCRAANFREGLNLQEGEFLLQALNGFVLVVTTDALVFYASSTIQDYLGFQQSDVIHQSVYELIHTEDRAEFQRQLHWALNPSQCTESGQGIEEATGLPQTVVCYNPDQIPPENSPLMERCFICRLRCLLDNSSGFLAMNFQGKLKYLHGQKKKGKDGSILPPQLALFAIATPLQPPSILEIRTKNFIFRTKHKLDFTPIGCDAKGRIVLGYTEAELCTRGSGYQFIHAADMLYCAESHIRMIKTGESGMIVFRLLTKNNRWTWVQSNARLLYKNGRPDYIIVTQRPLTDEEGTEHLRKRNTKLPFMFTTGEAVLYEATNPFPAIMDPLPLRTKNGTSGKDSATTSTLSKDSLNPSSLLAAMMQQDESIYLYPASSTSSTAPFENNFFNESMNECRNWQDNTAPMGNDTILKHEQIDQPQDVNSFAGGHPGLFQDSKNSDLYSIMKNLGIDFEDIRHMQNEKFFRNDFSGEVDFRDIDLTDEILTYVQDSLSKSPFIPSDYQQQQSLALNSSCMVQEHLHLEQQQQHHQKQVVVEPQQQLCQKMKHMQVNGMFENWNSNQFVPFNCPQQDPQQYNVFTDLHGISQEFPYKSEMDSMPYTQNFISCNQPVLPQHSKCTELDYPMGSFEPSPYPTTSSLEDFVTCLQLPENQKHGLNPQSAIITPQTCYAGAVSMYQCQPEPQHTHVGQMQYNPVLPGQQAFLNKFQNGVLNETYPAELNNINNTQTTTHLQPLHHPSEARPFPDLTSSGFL
Chain of Peroxisome proliferator-activated receptor delta (Homo sapiens) (Q03181 whole entry, looked up): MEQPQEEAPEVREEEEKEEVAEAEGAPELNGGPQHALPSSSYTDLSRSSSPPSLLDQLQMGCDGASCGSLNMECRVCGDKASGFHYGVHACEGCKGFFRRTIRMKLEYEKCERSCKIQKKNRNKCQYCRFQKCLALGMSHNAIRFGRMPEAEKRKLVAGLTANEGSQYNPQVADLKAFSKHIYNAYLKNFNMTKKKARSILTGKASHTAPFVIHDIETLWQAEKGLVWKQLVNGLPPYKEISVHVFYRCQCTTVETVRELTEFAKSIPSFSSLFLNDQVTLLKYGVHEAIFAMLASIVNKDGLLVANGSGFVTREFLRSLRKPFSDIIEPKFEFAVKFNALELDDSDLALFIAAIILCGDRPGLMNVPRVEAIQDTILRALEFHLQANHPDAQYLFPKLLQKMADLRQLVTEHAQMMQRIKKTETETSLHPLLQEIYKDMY
Chain of Peroxisome proliferator-activated receptor gamma (Homo sapiens) (P37231 whole entry, looked up): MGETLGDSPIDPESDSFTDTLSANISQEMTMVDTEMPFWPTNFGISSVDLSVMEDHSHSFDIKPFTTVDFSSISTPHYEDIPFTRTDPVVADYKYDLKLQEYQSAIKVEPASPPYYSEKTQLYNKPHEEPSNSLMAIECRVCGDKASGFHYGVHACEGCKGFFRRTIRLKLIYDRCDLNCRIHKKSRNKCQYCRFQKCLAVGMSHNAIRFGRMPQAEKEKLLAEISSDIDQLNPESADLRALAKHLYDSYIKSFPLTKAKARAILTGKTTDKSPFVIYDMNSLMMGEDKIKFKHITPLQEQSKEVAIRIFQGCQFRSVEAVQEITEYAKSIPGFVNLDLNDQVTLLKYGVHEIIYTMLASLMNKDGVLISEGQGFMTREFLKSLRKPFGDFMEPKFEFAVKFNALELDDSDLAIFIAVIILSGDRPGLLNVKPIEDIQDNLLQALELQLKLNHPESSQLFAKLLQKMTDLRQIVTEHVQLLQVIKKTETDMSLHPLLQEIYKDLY

CCCCNc1c(C(=O)OCC)c(C)nc2c1cnn2CC
active: [9] 4.73 µM
not listed: [18] | [19]
inactive: all other assays above

CC(C)N=C(N)/N=C(\N)Nc1ccc(Cl)cc1
not listed: [12] | [15] | [18] | [19]
inactive: all other assays above

CCN(CC)CCOC(=O)C1(C2CCCCC2)CCCCC1
active: Aromatase (Homo sapiens) 29.8 µM
not listed: [8] | [15] | [19]
inactive: all other assays above

NCCCCCCNCCCCCCN
not listed: [18]
inactive: all other assays above

COC(=O)CC#N
not listed: [17]
inactive: all other assays above

O=Nc1ccc(NO)cc1
active: [9] 31.9 µM | [18] 6.36 µM
inactive: all other assays above

CC(=O)Oc1ccc(C2(c3ccc(OC(C)=O)cc3)C(=O)Nc3ccccc32)cc1
active: [7] 841 nM and 1.19 µM
not listed: [5] | [6] | [18]
inactive: all other assays above
